Data reported in PubChem BioAssay AID488890 (Southern Research Specialized Biocontainment Screening …, 2010).
Screen size: about 320,000 compounds; about 1,300 (0.41%) were called active. Inconclusive results (about 3%) are left out. The rule behind the calls is not given here. A selection follows. Potency and affinity values are given separately.

test: growth inhibition of non-replicating M. tuberculosis (AID 488890); conditions: Mycobacterium tuberculosis non-replicating, at 25 µM, stronger effect = higher value;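 note: plate controls were DMSO cells for no effect and high antibiotic wells for full effect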

Row | Compound | inhibition [%]
1 | CCOC(=O)/C(=N\Nc1ccccc1Cl)N1CCN(c2ccccc2OC)CC1 | 19
2 | c1ccc(-n2cnc3cc(NCc4cccs4)ccc32)cc1 | 28.9
3 | COc1ccc2nc(NC(=O)c3ccccc3-c3ccccc3C(=O)O)sc2c1 | 76.6
4 | Cc1ccc(C(=O)O)c(C(=O)Nc2nc3ccccc3s2)c1 | 11.2
5 | O=C(COC(=O)c1ccccc1C(=O)c1ccccc1)NCc1ccc(F)cc1 | 31.8
6 | O=C(CCc1ccccc1)N1CCN(c2ccc(F)cc2)CC1 | 73.8
7 | O=C(CCC(=O)N1CCN(c2ccccc2F)CC1)N1CCN(c2ccccc2)CC1 | 45
8 | COC(=O)c1ccccc1NC(=O)CN1C(=O)CSC1=O | -0.76
9 | CC(C)(C)NCC(O)CON=C1c2ccccc2-c2ccccc21 (stereo not given) | 65.3
10 | COCCNCC(O)CON=C1c2ccccc2-c2ccccc21 (stereo not given) | 54.3
11 | COc1ccc(-c2csc3ncnc(N4CCN(c5cccc(C)c5C)CC4)c23)cc1 | 11.9
12 | O=C(NCCN1CCOCC1)C1CCN(S(=O)(=O)N2CCCCC2)CC1 | -2.95
13 | CCOC(=O)N1CCN(S(=O)(=O)c2ccc(C(=O)N(CCCN(C)C)c3nc4ccc(OC)cc4s3)cc2)CC1 | 3.45
14 | COc1ccc(OC)c(N/C(C)=C/C(=O)c2ccncc2)c1 | 0
15 | C/C(=C\C(=O)c1ccccc1)Nc1ccc(O)cc1 | 29.4
16 | COc1ccc(C(=O)c2c3ccc(OC)cc3[n+]([O-])n2Cc2ccc(C(N)=O)cc2)cc1 | 17.1
17 | COc1ccc(-c2nnc(SCC(=O)N(C)C3CCS(=O)(=O)C3)n2C(C)C)cc1 (stereo not given) | -12.8
18 | Cc1ccc(C2=N/C(=C\N3CCCCC3)C(=O)O2)cc1 | 21.3
19 | CC1=N/C(=C/c2cccnc2)C(=O)O1 | -16.7
20 | COc1cc(C(C[N+](=O)[O-])c2c(N)n(C)c(=O)n(C)c2=O)ccc1O (stereo not given) | 23.3
21 | COc1ccccc1C(c1c(N)n(C)c(=O)n(C)c1=O)C(C)[N+](=O)[O-] (stereo not given) | 53
22 | COc1ccc(CCN(C)Cc2ccncc2)cc1OC | 1.96
23 | O=C(Nc1ncccc1O)c1ccc2c(c1)OCCO2 | -9.11
24 | COc1ccc(OC(=O)c2ccc(OC)c(S(=O)(=O)N3CCOCC3)c2)cc1 | 21.9
25 | O=C(Nc1cccc2cccnc12)c1ccc2c(c1)OCCO2 | 16.4
26 | COc1ccccc1OC(=O)c1ccc(C)c(S(=O)(=O)N2CCOCC2)c1 | 16.8
27 | O=C(Nc1cccc2cccnc12)c1cccc([N+](=O)[O-])c1 | 14.7
28 | O=[N+]([O-])c1ccc(Oc2cccc3cccnc23)c([N+](=O)[O-])c1 | 72
29 | Cc1ccc(S(=O)(=O)NCc2cccnc2)cc1C | 3.38
30 | Cn1c(SCc2nc3ccccc3[nH]2)nnc1-c1cnccn1 | 11
